According to PubChem BioAssay AID1159580 (chemical genetic matrix, 2015):
Screen size: about 5,500 compounds; about 2,000 (36%) were called active. About 18% were inconclusive and are not listed. Rule as the data show it: active = normalized growth mostly below about 0.91 (no sharp cut-off); inconclusive = no clear call, values can overlap the other calls; inactive = mostly above about 0.92. The list shows a part of the results.

Test: chemical genetic growth profiling, strain panel (AID 1159580);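 also: tested at 20 µM; growth read once vehicle control cultures reached saturation at 30 °C; 1 = growth at the plate median or of vehicle wells; lower values mean less growth of the strain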
Conditions: growth OD

Measured: normalized growth

NS(=O)(=O)c1cc2c(cc1Cl)NC(C(Cl)Cl)NS2(=O)=O (stereo not drawn)
inactive: S. cerevisiae deletion strains, locus YKL009W, strain mrt4, hits give low values 1.02 | S. cerevisiae deletion strains, locus YKL068W, hits give low values 1 | S. cerevisiae deletion strains, locus YKL085W, strain MDH1 (second series), hits give low values 1.01 | S. cerevisiae deletion strains, locus YKL085W, strain MDH1, hits give low values 1.01 | S. cerevisiae deletion strains, locus YKL160W, strain elf1, hits give low values 1 | S. cerevisiae deletion strains, locus YKL190W, strain CNB1, hits give low values 1.02 | S. cerevisiae deletion strains, locus YKR001C, strain vps1, hits give low values 1.03 | S. cerevisiae deletion strains, locus YKR026C, strain gcn3, hits give low values 0.99 | S. cerevisiae deletion strains, locus YKR091W, strain srl3, hits give low values 0.97 | S. cerevisiae deletion strains, locus YLL001W, strain dnm1, hits give low values 1.01 | S. cerevisiae deletion strains, locus YLL026W, hits give low values 0.991 | S. cerevisiae deletion strains, locus YLL041C, strain sdh2, hits give low values 0.988 | S. cerevisiae deletion strains, locus YLR027C, strain aat2, hits give low values 0.985 | S. cerevisiae deletion strains, locus YLR039C, strain RIC1, hits give low values 1.06 | S. cerevisiae deletion strains, locus YLR058C, strain SHM2, hits give low values 1.02 | S. cerevisiae deletion strains, locus YLR102C, strain apc9, hits give low values 1.01 | S. cerevisiae deletion strains, locus YLR113W, strain HOG1, hits give low values 0.996 | S. cerevisiae deletion strains, locus YLR221C, strain rsa3, hits give low values 0.949 | S. cerevisiae deletion strains, locus YLR258W, strain gsy2, hits give low values 0.977 | S. cerevisiae deletion strains, locus YLR262C, strain YPT6 (second series), hits give low values 0.999 | S. cerevisiae deletion strains, locus YLR262C, strain YPT6, hits give low values 1.05 | S. cerevisiae deletion strains, locus YLR268W, strain sec22, hits give low values 1.04 | S. cerevisiae deletion strains, locus YLR320W, strain mms22, hits give low values 0.972 | S. cerevisiae deletion strains, locus YLR330W, strain CHS5, hits give low values 1 | S. cerevisiae deletion strains, locus YLR342W, strain FKS1 (second series), hits give low values 1.02 | S. cerevisiae deletion strains, locus YLR342W, strain FKS1, hits give low values 0.993 | S. cerevisiae deletion strains, locus YLR357W, strain rsc2, hits give low values 0.956 | S. cerevisiae deletion strains, locus YLR370C, strain arc18, hits give low values 0.985 | S. cerevisiae deletion strains, locus YLR371W, strain rom2, hits give low values 1.02 | S. cerevisiae deletion strains, locus YLR384C, strain iki3, hits give low values 0.973 | S. cerevisiae deletion strains, locus YLR418C, strain cdc73, hits give low values 1.05 | S. cerevisiae deletion strains, locus YML016C, strain PPZ1, hits give low values 1 | S. cerevisiae deletion strains, locus YML032C, strain rad52, hits give low values 1.02 | S. cerevisiae deletion strains, locus YML120C, strain ndi1, hits give low values 0.986 | S. cerevisiae deletion strains, locus YML124C, strain tub3, hits give low values 1.02 | S. cerevisiae deletion strains, locus YMR058W, strain fet3, hits give low values 0.982 | S. cerevisiae deletion strains, locus YMR078C, strain ctf18, hits give low values 1.02 | S. cerevisiae deletion strains, locus YMR125W, strain sto1, hits give low values 0.966 | S. cerevisiae deletion strains, locus YMR129W, hits give low values 0.97 | S. cerevisiae deletion strains, locus YMR205C, strain PFK2, hits give low values 0.994 | S. cerevisiae deletion strains, locus YMR223W, strain ubp8, hits give low values 1.01 | S. cerevisiae deletion strains, locus YMR231W, strain pep5, hits give low values 0.971 | S. cerevisiae deletion strains, locus YMR263W, strain SAP30, hits give low values 1.01 | S. cerevisiae deletion strains, locus YMR307W, strain GAS1, hits give low values 1 | S. cerevisiae deletion strains, locus YNL067W, strain RPL9B, hits give low values 1.01 | S. cerevisiae deletion strains, locus YNL071W, strain lat1, hits give low values 0.981 | S. cerevisiae deletion strains, locus YNL183C, strain NPR1, hits give low values 0.943 | S. cerevisiae deletion strains, locus YNL209W, strain ssb2, hits give low values 0.997 | S. cerevisiae deletion strains, locus YNL233W, strain BNI4, hits give low values 1.01 | S. cerevisiae deletion strains, locus YNL248C, strain rpa49, hits give low values 0.935 | S. cerevisiae deletion strains, locus YNL250W, strain rad50, hits give low values 1.02 | S. cerevisiae deletion strains, locus YNL271C, strain bni1, hits give low values 1.01 | S. cerevisiae deletion strains, locus YNL298W, strain CLA4, hits give low values 1.01 | S. cerevisiae deletion strains, locus YNL307C, strain MCK1, hits give low values 1.03 | S. cerevisiae deletion strains, locus YNL322C, strain KRE1 (second series), hits give low values 0.968 | S. cerevisiae deletion strains, locus YNR049C, strain mso1, hits give low values 0.971 | S. cerevisiae deletion strains, locus YNR052C, strain pop2, hits give low values 1.01 | S. cerevisiae deletion strains, locus YOL006C, strain TOP1, hits give low values 1.02 | S. cerevisiae deletion strains, locus YOL012C, strain htz1 0.822 | S. cerevisiae deletion strains, locus YOL147C, strain pex11, hits give low values 1.01 | S. cerevisiae deletion strains, locus YOR001W, strain rrp6, hits give low values 0.978 | S. cerevisiae deletion strains, locus YOR061W, strain CKA2, hits give low values 1 | S. cerevisiae deletion strains, locus YOR069W, strain VPS5, hits give low values 1.01 | S. cerevisiae deletion strains, locus YOR070C, strain gyp1, hits give low values 0.983 | S. cerevisiae deletion strains, locus YOR080W, strain dia2, hits give low values 0.984 | S. cerevisiae deletion strains, locus YOR083W, strain WHI5, hits give low values 0.982 | S. cerevisiae deletion strains, locus YOR106W, strain vam3, hits give low values 1.01 | S. cerevisiae deletion strains, locus YOR136W, strain idh2, hits give low values 1.01 | S. cerevisiae deletion strains, locus YOR144C, strain elg1, hits give low values 1 | S. cerevisiae deletion strains, locus YOR184W, strain ser1, hits give low values 1.02 | S. cerevisiae deletion strains, locus YOR231W, strain MKK1, hits give low values 0.98 | S. cerevisiae deletion strains, locus YOR265W, strain rbl2, hits give low values 0.981 | S. cerevisiae deletion strains, locus YOR270C, strain vph1, hits give low values 0.967 | S. cerevisiae deletion strains, locus YOR290C, strain snf2, hits give low values 0.945 | S. cerevisiae deletion strains, locus YOR316C, strain cot1, hits give low values 1.01 | S. cerevisiae deletion strains, locus YPL051W, strain arl3, hits give low values 0.991 | S. cerevisiae deletion strains, locus YPL055C, strain LGE1, hits give low values 1.02 | S. cerevisiae deletion strains, locus YPL078C, strain atp4, hits give low values 1 | S. cerevisiae deletion strains, locus YPL106C, strain sse1, hits give low values 0.96 | S. cerevisiae deletion strains, locus YPL240C, strain hsp82, hits give low values 0.983 | S. cerevisiae deletion strains, locus YPL241C, strain CIN2, hits give low values 1.01 | S. cerevisiae deletion strains, locus YPL256C, strain CLN2, hits give low values 0.969 | S. cerevisiae deletion strains, locus YPR119W, strain clb2, hits give low values 1 | S. cerevisiae deletion strains, locus YPR141C, strain kar3, hits give low values 1.02 | S. cerevisiae deletion strains, locus YPR163C, strain tif3, hits give low values 1.02 | S. cerevisiae deletion strains, locus YPR167C, strain met16, hits give low values 1.01 | S. cerevisiae deletion strains, strain wtn01, hits give low values 1.03 | S. cerevisiae strains, strain wild type, hits give low values 1
